Measurements reported in PubChem BioAssay (EPA / NIEHS).
Where “and” joins values, the source holds several entries; their conditions need not be identical. Equal values may be shown once. Some structures have more than one record in an assay (separate samples or runs), and their calls can disagree. Calls of active or inactive are those of the source. The calls were made as follows: active = hit-call score of the fitted dose curve at least 0.9, where 1 is the maximum; inactive = score below 0.9.

Tests used:
[1] = read-out: Interleukin-6 (IL6), IL6 (gene 3569); assay: BSK_CASM3C_IL6: BioMAP Diversity Plus: CASM3C Assay for Interleukin-6 (IL6) Biomarker Activity for (AID 2283040); settings: primary human coronary artery smooth muscle cells; actives raise or lower the signal
[2] = read-out: Tissue plasminogen activator (tPA), PLAT (gene 5327); assay: BSK_BE3C_tPA: BioMAP Diversity Plus: BE3C Assay for Tissue plasminogen activator (tPA) Biomarker Activity (AID 2283041); settings: primary human bronchial epithelial cells; actives raise or lower the signal;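 as to outcome: tPA level quantified by ELISA one day after compound addition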
Summary of the method: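 Bidirectional curve fitting relative to DMSO defined activity, with tPA detected by ELISA in chemically treated human bronchial epithelial primary cells at 24 hours.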

[3] = read-out: Interleukin-8 (IL8), CXCL8 (gene 3576); assay: BSK_CASM3C_IL8: BioMAP Diversity Plus: CASM3C Assay for Interleukin-8 (IL8) Biomarker Activity (AID 2283042); settings: primary human coronary artery smooth muscle cells; actives raise or lower the signal;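 also: IL-8 protein level quantified by ELISA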
[4] = read-out: Human Leukocyte Antigen - DR isotype (HLADR), HLA-DRA (gene 3122); assay: BSK_CASM3C_HLADR: BioMAP Diversity Plus: CASM3C Assay for Human Leukocyte Antigen - DR isotype (HLADR) Biomarker Activity (AID 2283043); settings: primary human coronary artery smooth muscle cells; actives raise or lower the signal;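 also: cell-surface HLA-DR protein level quantified by ELISA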
[5] = read-out: Macrophage colony-stimulating factor (MCSF), CSF1 (gene 1435); assay: BSK_CASM3C_MCSF: BioMAP Diversity Plus: CASM3C Assay for Macrophage colony-stimulating factor (MCSF) Biomarker Activity (AID 2283044); settings: primary human coronary artery smooth muscle cells; actives raise or lower the signal;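 also: M-CSF protein amount quantified by ELISA after 24 h exposure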
[6] = read-out: Low-density lipoprotein receptor (LDLR), LDLR (gene 3949); assay: BSK_CASM3C_LDLR: BioMAP Diversity Plus: CASM3C Assay for Low-density lipoprotein receptor (LDLR) Biomarker Activity (AID 2283045); settings: primary human coronary artery smooth muscle cells; actives raise or lower the signal;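 also: LDLR protein level on the cell surface quantified by ELISA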
[7] = read-out: Monocyte Chemoattractant Protein-1 (MCP1), CCL2 (gene 6347); assay: BSK_CASM3C_MCP1: BioMAP Diversity Plus: CASM3C Assay for Monocyte Chemoattractant Protein-1 (MCP1) Biomarker Activity (AID 2283046); settings: primary human coronary artery smooth muscle cells; actives raise or lower the signal;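 also: MCP-1 level quantified by ELISA 24 h after dosing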
[8] = BSK_CASM3C_Proliferation: Cell Proliferation Assessment in the BioMAP Diversity Plus: CASM3C Assay (AID 2283047); settings: primary human coronary artery smooth muscle cells;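 also: sulforhodamine B total protein stain as relative cell number at 560 nm; sub-confluent cells exposed 48 h before staining; fitted both ways against DMSO so gain or loss of cell number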
[9] = read-out: Monokine induced gamma interferon (MIG), CXCL9 (gene 4283); assay: BSK_CASM3C_MIG: BioMAP Diversity Plus: CASM3C Assay for Monokine induced gamma interferon (MIG) Biomarker Activity (AID 2283048); settings: primary human coronary artery smooth muscle cells; actives raise or lower the signal;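 also: MIG protein level measured by ELISA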
[10] = read-out: serum amyloid A (SAA), SAA1 (gene 6288); assay: BSK_CASM3C_SAA: BioMAP Diversity Plus: CASM3C Assay for serum amyloid A (SAA) Biomarker Activity (AID 2283049); settings: primary human coronary artery smooth muscle cells; actives raise or lower the signal;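 also: SAA protein level quantified by ELISA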

Row | SMILES | outcome [1] | outcome [2] | outcome [3] | outcome [4] | outcome [5] | outcome [6] | outcome [7] | outcome [8] | outcome [9] | outcome [10] | AC50 [8] | AC50 [10] | AC50 [1] | AC50 [2] | AC50 [3] | AC50 [4] | AC50 [5] | AC50 [6] | AC50 [7] | AC50 [9]
1 | O=S(=O)(OCCOC(F)(F)F)C(F)(F)F | inactive | inactive | inactive | inactive | inactive | inactive | inactive | inactive | inactive | inactive |  |  |  |  |  |  |  |  |  | 
2 | FC(F)(F)C(F)(F)C(F)(F)C(F)(F)C(F)(F)C(F)(F)CC1CO1 (stereo unspecified) | inactive | inactive | inactive | inactive | inactive | inactive | inactive | inactive | inactive | inactive |  |  |  |  |  |  |  |  |  | 
3 | C=C(C)C(=O)OCC(F)(F)C(F)(F)C(F)(F)C(F)(F)C(F)(F)C(F)(F)C(F)(F)F | inactive | inactive | inactive | inactive | inactive | inactive | inactive | inactive | inactive | inactive |  |  |  |  |  |  |  |  |  | 
4 | FC(F)(F)C(F)(F)CNCC(F)(F)C(F)(F)F | inactive | inactive | inactive | inactive | inactive | inactive | inactive | inactive | inactive | inactive |  |  |  |  |  |  |  |  |  | 
5 | CCO[Si](CCC(F)(F)C(F)(F)C(F)(F)C(F)(F)C(F)(F)C(F)(F)F)(OCC)OCC | inactive | inactive | inactive | inactive | inactive | inactive | inactive | inactive | inactive | inactive |  |  |  |  |  |  |  |  |  | 
6 | FC(F)(F)C(F)(F)C(F)(F)C(F)(F)C(F)(F)CCI | inactive | inactive | inactive | inactive | inactive | inactive | inactive |  | inactive | inactive | 7.99 µM (active) and 30 µM (active) |  |  |  |  |  |  |  |  | 
7 | O=C(O)C(F)(OC(F)(F)C(F)(OC(F)(F)C(F)(OC(F)(F)C(F)(F)C(F)(F)F)C(F)(F)F)C(F)(F)F)C(F)(F)F (stereo unspecified) | inactive | inactive | inactive | inactive | inactive | inactive | inactive | inactive | inactive | inactive |  |  |  |  |  |  |  |  |  | 
8 | FC(F)(F)C(F)(F)C(F)(F)C(F)(F)C(F)(F)C(F)(F)C(F)(F)I | inactive | inactive | inactive | inactive | inactive | inactive | inactive | inactive | inactive | inactive |  |  |  |  |  |  |  |  |  | 
9 | C=CC/C=C/C/C=C/C/C=C/C | inactive | inactive | inactive | inactive | inactive | inactive | inactive |  | inactive | inactive | 0.108 µM (active) |  |  |  |  |  |  |  |  | 
10 | CCCCCCOC(=O)c1ccccc1O | inactive | inactive | inactive | inactive | inactive | inactive | inactive |  | inactive | inactive | 33.5 µM (active) and 24.5 µM (active) |  |  |  |  |  |  |  |  | 
11 | CC(=O)Nc1ccc(N=Nc2cc(C)ccc2O)cc1 | inactive | inactive | inactive | inactive | inactive | inactive | inactive | inactive | inactive | inactive |  |  |  |  |  |  |  |  |  | 
12 | O=C(O)C(F)(F)C(F)(F)C(F)F | inactive | inactive | inactive | inactive | inactive | inactive | inactive | inactive | inactive | inactive |  | 5.48 µM (active) |  |  |  |  |  |  |  | 
13 | O=C(O)C(F)(F)C(F)(F)C(F)(F)C(F)(F)F | inactive | inactive | inactive | inactive | inactive | inactive | inactive | inactive | inactive | inactive |  |  |  |  |  |  |  |  |  | 
14 | FC(F)(F)C(F)(F)C(F)(F)C(F)(F)C(F)(F)C(F)(F)CCS | inactive | inactive | inactive | inactive | inactive | inactive | inactive | inactive | inactive | inactive |  |  |  |  |  |  |  |  |  | 
15 | COC(=O)CCC(F)(F)C(F)(F)C(F)(F)C(F)(F)F | inactive | inactive | inactive | inactive | inactive | inactive | inactive | inactive | inactive | inactive |  |  |  |  |  |  |  |  |  | 
16 | CCCCCCCCCCCCCCCC[N+](C)(C)Cc1ccccc1 |  |  |  |  |  |  |  |  |  |  | 1.29 µM (active) | 2.59 µM (active) | 3.74 µM (active) | 7.03 µM (active) | 4.79 µM (active) | 2.56 µM (active) | 1.89 µM (active) | 9.64 µM (active) | 3.5 µM (active) | 5.11 µM (active)
17 | CCCCCCCOC(=O)c1ccccc1C(=O)OCCCCCCC | inactive | inactive | inactive | inactive | inactive | inactive | inactive | inactive | inactive | inactive |  |  |  |  |  |  |  |  |  | 
18 | CCc1ccc(C(c2ccc(CC)cc2)C(Cl)Cl)cc1 | inactive |  | inactive | inactive | inactive | inactive | inactive | inactive | inactive | inactive |  |  |  | 14.1 µM (active) |  |  |  |  |  | 

Row | SMILES | outcome [1] | outcome [2] | outcome [3] | outcome [4] | outcome [5] | outcome [6] | outcome [7] | outcome [8] | outcome [9] | outcome [10] | AC50 [8] | AC50 [10] | AC50 [1] | AC50 [2] | AC50 [3] | AC50 [4] | AC50 [5] | AC50 [6] | AC50 [7] | AC50 [9]
19 | FC(F)(F)C(F)(F)C(F)(F)N(C(F)(F)C(F)(F)C(F)(F)F)C(F)(F)C(F)(F)C(F)(F)F | inactive | inactive | inactive | inactive | inactive | inactive | inactive | inactive | inactive | inactive |  |  |  |  |  |  |  |  |  | 
20 | FC(F)(F)C(F)(F)C(F)(F)C(F)(F)C(F)(F)C(F)(F)C(F)(F)Br | inactive | inactive | inactive | inactive | inactive | inactive | inactive | inactive | inactive | inactive |  |  |  |  |  |  |  |  |  | 
21 | O[Si](c1ccccc1)(c1ccccc1)c1ccccc1 | inactive | inactive | inactive | inactive | inactive | inactive | inactive |  | inactive | inactive | 20 µM (active) |  |  |  |  |  |  |  |  | 
22 | FC(F)(F)C(F)(F)C(F)(F)CI | inactive | inactive | inactive | inactive | inactive | inactive | inactive | inactive | inactive | inactive |  |  |  |  |  |  |  |  |  | 
23 | CCCCNc1ccccc1 | inactive | inactive | inactive | inactive | inactive | inactive | inactive | inactive | inactive | inactive |  |  |  |  |  |  |  |  |  | 
24 | O=C(O)C(F)(F)C(F)(F)OC(F)(F)F | inactive | inactive | inactive | inactive | inactive | inactive | inactive | inactive | inactive | inactive |  |  |  |  |  |  |  |  |  | 
25 | FC(F)(F)C(F)(F)C(F)(F)C(F)(F)C(F)(F)C(F)(F)C(F)(F)C(F)(F)CCS | inactive | inactive | inactive | inactive | inactive | inactive | inactive | inactive | inactive | inactive |  |  |  |  |  |  |  |  |  | 
26 | FC(F)(F)C(F)(F)C(F)(F)C(F)(F)C(F)(F)C(F)(F)C(F)(F)C(F)(F)F | inactive | inactive | inactive | inactive | inactive | inactive | inactive | inactive | inactive | inactive |  |  |  |  |  |  |  |  |  | 
27 | CCN(CC)c1ccc2c(C)cc(=O)oc2c1 | inactive | inactive | inactive | inactive | inactive |  | inactive | inactive | inactive | inactive |  |  |  |  |  |  |  | 31.3 µM (active) |  | 
28 | C=CC(F)(F)C(F)(F)C(F)(F)C(F)(F)C(F)(F)C(F)(F)C(F)(F)C(F)(F)F | inactive | inactive | inactive | inactive | inactive | inactive | inactive | inactive | inactive | inactive |  |  |  |  |  |  |  |  |  | 
29 | CO[Si](OC)(c1ccccc1)c1ccccc1 |  | inactive | inactive |  |  |  |  |  | inactive |  | 34.2 µM (active) | 30.9 µM (active) | 31.5 µM (active) |  |  | 39.1 µM (active) | 33.2 µM (active) | 30.8 µM (active) | 36.7 µM (active) | 
30 | C=CC(F)(F)C(F)(F)C(F)(F)C(F)(F)C(F)(F)C(F)(F)C(F)(F)C(F)(F)C=C | inactive | inactive | inactive | inactive | inactive | inactive | inactive | inactive | inactive | inactive |  |  |  |  |  |  |  |  |  | 
31 | CS(C)(=O)=O | inactive | inactive | inactive | inactive | inactive | inactive | inactive | inactive | inactive | inactive |  |  |  |  |  |  |  |  |  | 
32 | CC(C)(C)C(=O)CC(=O)C(F)(F)C(F)(F)C(F)(F)F | inactive | inactive | inactive | inactive | inactive | inactive | inactive | inactive | inactive | inactive |  |  |  |  |  |  |  |  |  | 
33 | OCC(F)(F)C(F)(F)C(F)(F)C(F)(F)C(F)(F)C(F)(F)F | inactive | inactive | inactive | inactive | inactive | inactive | inactive |  | inactive | inactive | 46.6 µM (active) and 54.9 µM (active) |  |  |  |  |  |  |  |  | 
34 | CCCCC(CC)COP(=O)(O)OCC(CC)CCCC (stereo unspecified) | inactive |  | inactive | inactive | inactive | inactive | inactive | inactive | inactive | inactive |  |  |  | 25.9 µM (active) and 14.4 µM (active) |  |  |  |  |  | 
35 | NC(=O)C(F)(F)C(F)(F)C(F)(F)C(F)(F)F | inactive | inactive | inactive | inactive | inactive | inactive | inactive | inactive | inactive | inactive |  |  |  |  |  |  |  |  |  | 
36 | O=C(O)C(F)(OC(F)(F)C(F)(OC(F)(F)C(F)(F)C(F)(F)F)C(F)(F)F)C(F)(F)F (stereo unspecified) | inactive | inactive | inactive | inactive | inactive | inactive | inactive | inactive | inactive | inactive |  |  |  |  |  |  |  |  |  | 
